Assay results as given in PubChem BioAssay (NCI).
The panel holds about 83,000 compounds, 20% with a hit somewhere; the sample as a whole holds those more often.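 Note: values are percent growth. 100 is the growth of untreated cells, values between 100 and 0 indicate rising inhibition; between -100 and 0 indicates cell death.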 Values without a mark were called inactive. Active and inactive are the calls of the source. Rule for the calls: active = growth percent below 10; inactive = the rest.

What was measured:
Experiment in all cases: NCI-60 one-dose screen, 48 h (100 = growth as untreated, 0 = no growth, -100 = all killed)
Conditions in all cases: 10 µM unless noted
[1] = system: NCI-H23 lung
[2] = system: NCI-H226 lung
[3] = system: NCI-H322M lung
[4] = system: HOP-62 NSCLC
[5] = system: HOP-92 NSCLC
[6] = system: NCI-H522 lung
[7] = system: A549/ATCC NSCLC
[8] = system: 786-0 renal
[9] = system: COLO 205 colon
[10] = system: DU-145 prostate
[11] = system: K-562 leukemia
[12] = system: MALME-3M melanoma
[13] = system: MDA-MB-231 breast
[14] = system: RXF 393 renal
[15] = system: SF-268 CNS
[16] = system: SF-295 CNS
[17] = system: SF-539 CNS
[18] = system: UACC-257 melanoma
[19] = system: M14 melanoma
[20] = system: NCI-H460 lung

`O=c1c2cc(F)ccc2sc2c(NCCN3CCOCC3)nc3ccccc3c12` gave a growth [1] of 85.1%, a growth [2] of 91.3% and a growth [3] of 77.8%. It also gave a growth [4] of 80.9%, a growth [5] of 44.6% and a growth [6] of 65.6%. For the same compound, the growth [7] was 69.3%, the growth [8] was 59.2% and the growth [9] was 53.2%. The growth [10] was 68.4%, the growth [11] was 0.338% (active) and the growth [12] was 92%. It also gave a growth [13] of 25.9%, a growth [14] of 72.9% and a growth [15] of 68.7%. The growth [16] was 89.4%, the growth [17] was 74.7% and the growth [18] was 98.2%. The growth [19] was 46.5%.

`CC(=O)O.CN1[CH-]N(Cc2ccc(C#N)cc2)c2ccccc21.[Ag+]` was tested, and the growth [1] was 105%, the growth [2] was 103% and the growth [4] was 108%. For the same compound, the growth [20] was 97.9%, the growth [5] was 116% and the growth [6] was -89.1% (active). For the same compound, the growth [7] was 68%, the growth [8] was 103% and the growth [9] was 54%. The growth [10] was 111%, the growth [11] was 45.8% and the growth [12] was 102%. It also gave a growth [13] of 110%, a growth [14] of 117% and a growth [15] of 109%. For the same compound, the growth [16] was 110%, the growth [17] was 106% and the growth [18] was 81.2%.

With `Cn1cc(-c2ccc3cc(-c4ccc(CC(=O)Nc5cc(C(C)(C)C)nn5C)cc4)cnc3c2)cn1` the growth [1] was 5.37% (active), the growth [2] was -17% (active) and the growth [3] was 21.4%. For the same compound, the growth [4] was 15.9%, the growth [5] was 21.1% and the growth [6] was 10.8%. It also gave a growth [7] of 17.1%, a growth [8] of 21.4% and a growth [9] of 16.2%. The growth [10] was 14.8%, the growth [11] was 13.8% and the growth [12] was -9.19% (active). For the same compound, the growth [13] was -15% (active), the growth [14] was -18.6% (active) and the growth [15] was 17.4%. The growth [16] was 16.7%, the growth [17] was 15.7% and the growth [18] was 13.1%. The growth [19] was 11.1%.

`CCN(CC)S(=O)(=O)c1ccc(NC(=O)CSc2nnc(C)n2-c2ccccc2)cc1` gave a growth [1] of 97.6%, a growth [2] of 95.3% and a growth [3] of 113%. The growth [4] was 104%, the growth [5] was 76.9% and the growth [6] was 85.3%. It also gave a growth [7] of 109%, a growth [8] of 109% and a growth [9] of 112%. For the same compound, the growth [10] was 120%, the growth [11] was 88.5% and the growth [12] was 132%. The growth [13] was 108%, the growth [14] was 110% and the growth [15] was 97.7%. For the same compound, the growth [16] was 115%, the growth [17] was 101% and the growth [18] was 95.4%. It also gave a growth [19] of 116%.

In the case of `O=C(N/N=C/c1ccc(Cl)cc1)c1ccc(C(F)(F)F)nc1Nc1cccc(C(F)(F)F)c1`, the growth [1] is reported as -36.7% (active), the growth [2] is reported as 21.2% and the growth [3] is reported as 8.21% (active). The growth [4] was 43.5%, the growth [5] was -0.43% (active) and the growth [6] was 8.57% (active). For the same compound, the growth [7] was 19.5%, the growth [8] was 23.1% and the growth [9] was -12.6% (active). The growth [10] was 13.2%, the growth [11] was 1.81% (active) and the growth [12] was 50.4%. The growth [13] was 16%, the growth [14] was 42.6% and the growth [15] was 2.52% (active). For the same compound, the growth [16] was -22.9% (active), the growth [17] was 3.47% (active) and the growth [18] was 20%. The growth [19] was 42.7%.

Compound `COc1cc2cc(Oc3ccc(NC(=O)Nc4cccc(C(F)(F)F)c4)cc3)c(C)nc2cc1OCCN1CCOCC1` has a growth [1] of 15.4%, a growth [2] of 57% and a growth [3] of 80.4%. For the same compound, the growth [4] was 50.8%, the growth [5] was 33.9% and the growth [6] was 29.3%. The growth [7] was 15.8%, the growth [8] was 67.3% and the growth [9] was 35.5%. It also gave a growth [10] of 33.5%, a growth [11] of 11.6% and a growth [12] of 55%. It also gave a growth [13] of 57.9%, a growth [14] of 62% and a growth [15] of 55.8%. For the same compound, the growth [16] was 26.7%, the growth [17] was 73.7% and the growth [18] was 31%. For the same compound, the growth [19] was 34.3%.

In the case of `COc1ccc(-c2[nH]ncc2-c2cc3c(c(OC)c2)OCC(=O)N3)cc1`, the growth [1] is reported as 30%, the growth [2] is reported as 61.8% and the growth [3] is reported as 43%. The growth [4] was 27.2%, the growth [5] was 63% and the growth [6] was -47.2% (active). The growth [7] was 35.2%, the growth [8] was 27% and the growth [9] was -24.9% (active). It also gave a growth [10] of 14.8%, a growth [11] of 12.6% and a growth [12] of 57.3%. For the same compound, the growth [13] was 7.86% (active), the growth [14] was -35.1% (active) and the growth [15] was 54%. For the same compound, the growth [16] was 9.29% (active), the growth [17] was -23.9% (active) and the growth [18] was 59.8%. It also gave a growth [19] of 11.6%.

`Cc1c(C(=O)NCCCc2ccccc2)sc2ncc(-c3ccc(Br)cc3)n12` was tested, and the growth [1] was 91.7%, the growth [2] was 102% and the growth [3] was 100%. For the same compound, the growth [4] was 99.3%, the growth [5] was 113% and the growth [6] was 98.5%. It also gave a growth [7] of 108%, a growth [8] of 100% and a growth [9] of 113%. For the same compound, the growth [10] was 104%, the growth [11] was 101% and the growth [12] was 101%. It also gave a growth [13] of 99.4%, a growth [14] of 109% and a growth [15] of 98.9%. It also gave a growth [16] of 112%, a growth [17] of 103% and a growth [18] of 109%. The growth [19] was 100%.

With `O=C1c2ccccc2NC(n2sc3ccccc3c2=O)N1c1ccccc1` (configuration not stated) the growth [1] was 99%, the growth [2] was 93.3% and the growth [3] was 91.9%. It also gave a growth [4] of 92.3%, a growth [5] of 95.2% and a growth [6] of 76.8%. The growth [7] was 101%, the growth [8] was 92% and the growth [9] was 115%. It also gave a growth [10] of 107%, a growth [11] of 95.5% and a growth [12] of 106%. The growth [13] was 90.6%, the growth [14] was 110% and the growth [15] was 91.7%. For the same compound, the growth [16] was 99.6%, the growth [17] was 94.7% and the growth [18] was 120%. The growth [19] was 102%.

In the case of `COc1ccc(C2CC(c3ccc(Nc4ccnc5cc(Cl)ccc45)cc3)=NN2C=O)cc1` (configuration not stated), the growth [1] is reported as 76.9%, the growth [2] is reported as 90.5% and the growth [3] is reported as 103%. It also gave a growth [4] of 90.7%, a growth [5] of 48.3% and a growth [6] of 67.3%. The growth [7] was 64.3%, the growth [8] was 70.5% and the growth [9] was 89.4%. The growth [10] was 73.4%, the growth [11] was 17.4% and the growth [12] was 62%. It also gave a growth [13] of 78.8%, a growth [14] of 76.7% and a growth [15] of 58%. For the same compound, the growth [16] was 51.5%, the growth [17] was 94.6% and the growth [18] was 93.5%. The growth [19] was 50.5%.

For `COc1cccc(-c2nc(-c3ccc(NC(=O)c4ccccc4)cc3)[nH]c2-c2ccnc(Br)c2)c1`, the growth [1] was 27.9%, the growth [2] was 47% and the growth [3] was 41.2%. For the same compound, the growth [4] was 4.28% (active), the growth [5] was 50.2% and the growth [6] was 16.2%. The growth [7] was 39.3%, the growth [8] was -10.4% (active) and the growth [9] was 16.7%. The growth [10] was 62.2%, the growth [11] was 2.4% (active) and the growth [12] was 28.7%. For the same compound, the growth [13] was 34.2%, the growth [14] was -44.3% (active) and the growth [15] was 51.4%. The growth [16] was -62.5% (active), the growth [17] was -5.94% (active) and the growth [18] was 49.4%. It also gave a growth [19] of 29.6%.

For `CCCCC[C@H](O)C/C=C1/C(=O)C=C[C@@H]1C/C=C\CCCC(=O)O`, the growth [1] was 74.6%, the growth [2] was 83.7% and the growth [3] was 91.1%. It also gave a growth [4] of 84.1%, a growth [5] of 97.2% and a growth [6] of 46.3%. It also gave a growth [7] of 81%, a growth [8] of 83.3% and a growth [9] of 78%. The growth [10] was 67.8%, the growth [11] was 30.1% and the growth [12] was 116%. For the same compound, the growth [14] was 87.9%, the growth [15] was 67% and the growth [16] was 93.7%. It also gave a growth [17] of 92.8%, a growth [18] of 85.8% and a growth [19] of 70.1%.

Compound `CCc1cccc2c3c(sc12)C(c1ccc(F)cc1)C(C#N)=C(N)O3` (configuration not stated) has a growth [1] of 33.6%, a growth [2] of 29.1% and a growth [4] of 48.7%. It also gave a growth [20] of 12.9%, a growth [5] of 78.9% and a growth [6] of 26.8%. The growth [7] was 31.9%, the growth [8] was 30% and the growth [9] was 5.48% (active). For the same compound, the growth [10] was 24.5%, the growth [11] was 12.4% and the growth [12] was 75.9%. The growth [13] was 21.1%, the growth [14] was 1.43% (active) and the growth [15] was 54.5%. The growth [16] was 8.12% (active), the growth [17] was 2.76% (active) and the growth [18] was 74.2%. It also gave a growth [19] of 19.2%.

In the case of `COc1ccc(-c2csc(NC(=O)N3CCN(c4cc5c(cc4F)c(=O)c(C(=O)O)cn5C4CC4)CC3)n2)cc1`, the growth [1] is reported as -2.88% (active), the growth [2] is reported as 18.8% and the growth [3] is reported as 7.07% (active). For the same compound, the growth [4] was 20%, the growth [5] was -25.6% (active) and the growth [6] was -13.9% (active). The growth [7] was 3.2% (active), the growth [8] was 20.7% and the growth [9] was 9.52% (active). The growth [10] was 10.6%, the growth [11] was 11.7% and the growth [12] was -11.4% (active). The growth [14] was 34.4%, the growth [15] was 20% and the growth [16] was -4.61% (active). The growth [17] was 20.6%, the growth [18] was -17.6% (active) and the growth [19] was 9.8% (active).

In the case of `NCCNc1nc2ccccc2c2c(=O)c3cc(F)ccc3sc12`, the growth [1] is reported as 84.9%, the growth [2] is reported as 96% and the growth [3] is reported as 72.6%. It also gave a growth [4] of 76.5%, a growth [5] of 59.1% and a growth [6] of 79.4%. For the same compound, the growth [7] was 66.1%, the growth [8] was 73.5% and the growth [9] was -1% (active). The growth [10] was 65.9%, the growth [11] was 1.61% (active) and the growth [12] was 96.2%. The growth [13] was 33.7%, the growth [14] was 77.8% and the growth [15] was 66.9%. The growth [16] was 102%, the growth [17] was 82.7% and the growth [18] was 103%. It also gave a growth [19] of 77.4%.
